Compound activity deposited in PubChem BioAssay by National Center for Advancing Translational Sciences (NCATS).
Cruzain Triton – cruzain (T. cruzi) inhibition with detergent; AID 1478; Potency, µM, actives largely listed as inhibitors; P25779; purified cruzain, Z-FR-AMC fluorescence, 0.01% Triton; actives 0.43% (n = 200,000); note: nearly all actives have a fitted effect of over 40% in size
Target sequence (P25779 123-467 limits assumed): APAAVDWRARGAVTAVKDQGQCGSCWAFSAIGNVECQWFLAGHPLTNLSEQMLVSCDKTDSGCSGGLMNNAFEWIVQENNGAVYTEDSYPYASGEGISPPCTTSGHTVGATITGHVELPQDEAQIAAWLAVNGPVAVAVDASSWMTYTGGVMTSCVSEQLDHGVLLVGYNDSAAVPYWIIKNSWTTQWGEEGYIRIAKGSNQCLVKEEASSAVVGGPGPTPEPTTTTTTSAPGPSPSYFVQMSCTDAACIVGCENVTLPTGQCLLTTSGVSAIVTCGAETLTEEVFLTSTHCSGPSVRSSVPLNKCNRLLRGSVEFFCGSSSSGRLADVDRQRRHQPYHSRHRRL
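Cysteine protease activity tested under reducing, mildly acidic conditions (100 mM sodium acetate pH 5.5, 5 mM DTT) plus 0.01% Triton X-100. Cruzain 1.5 nM; substrate Z-FR-AMC 2 uM; 15 min compound preincubation at room temperature.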
Cruzain inh noDet – cruzain (T. cruzi) inhibition without detergent; purified cruzain, Z-FR-AMC fluorescence, no detergent; Potency, µM, usual class: inhibitors; actives 2.3% (n = 200,000); note: nearly all actives have a fitted effect of over 40% in size
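Detergent-free condition (0.00005% Triton X-100) in acetate buffer pH 5.5 with DTT. 1.5 nM enzyme and compound were pre-mixed 15 min, then 2 uM Z-FR-AMC substrate added; reaction progress from fluorescence change between first and third reads (60 s).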
A number is an active result; – = inactive; ? = inconclusive. In the library only some 2.6% were active in any assay of this set; here they are far more common. Calls come from the whole dose curve; as a rule, active = well fitted curve in the direction sought with a large enough effect; inconclusive = small, poorly fitted or top-dose-only effect, or another doubt; inactive = no such curve, though single readings can be large; an effect the other way counts as inactive or inconclusive.

SMILES	Cruzain Triton	Cruzain inh noDet
CCc1ccc(NC(=O)C(C)OC(=O)c2cccc(S(=O)(=O)N3CCc4ccccc4C3)c2)cc1 (stereo not given)	–	15.8µM
C[C@H](N)Cc1c[nH]c2ccc(OCc3cccs3)cc12	–	–
COC(=O)CSc1nc(N)c2c3c(sc2n1)C(c1ccccc1)SC(c1ccccc1)C3 (stereo not given)	?	13µM
CC(=O)Oc1c(/C=C(\C#N)C(N)=O)[nH]c2ccccc12	–	–
COc1ccccc1NC(=O)CSc1nc2nccnc2c(=O)n1CCc1c[nH]c2ccccc12	–	–
Cc1ccc(C(=O)NNC(=O)CSc2nnc3c(n2)[nH]c2ccc(C)cc23)cc1	–	?
O=C(COc1cccc(C(F)(F)F)c1)Nc1ccc(S(=O)(=O)N2CCCC2)cc1	–	–
COc1ccccc1NC(=O)Cn1c(=O)n(CCc2c[nH]c3ccccc23)c(=O)c2cccnc21	–	20µM
COc1ccc2c(c1)c1nnc(SCC(=O)N3CCCCC3C)nc1n2C (stereo not given)	14µM	–
N#Cc1cccc(NC(=O)N2CCCC3(CCN(C(=O)c4cc(C(F)(F)F)cc(C(F)(F)F)c4)CC3)C2)c1	–	?
CCOc1ccccc1C(=O)NCc1ccc2c(c1)CCN2C(C)=O	–	–
Cc1ccco1	–	–
CC1(C)CCC(C)(C)c2cc(C(=O)Nc3ccc(C(=O)O)cc3)ccc21	–	–
CS(=O)(=O)C1=NSC2=NC(=O)/C(=C\c3ccc(-c4ccccc4)o3)C(=N)N21	–	–
Cc1c(Cl)cccc1Nc1sc(C(=O)c2ccccc2)c(N)c1S(=O)(=O)c1ccccc1	–	?
CN1c2cc3c(cc2N=C(c2ccc(C(=O)O)cc2)c2ccccc21)C(C)(C)CCC3(C)C	?	–
CCOC(=O)c1oc2ccc(S(=O)(=O)n3nc(-c4ccc(C)cc4)cc3N)cc2c1C	–	?
Cc1ccccc1NC(=O)c1ccc(Nc2c([N+](=O)[O-])cc([N+](=O)[O-])c3ccccc23)cc1	–	32µM
CCCN1C(=O)/C(=C\C=C2/C=CN(CC)c3ccccc32)SC1=S	–	–
Cc1ccc2nc(NC(=O)CSc3cc(C)[nH]c(=O)n3)sc2c1	–	–
N#C/C(=C\c1ccc(Cl)cc1)c1nc2ccccc2[nH]1	–	–
CC1CCc2c(sc(NC(=O)COC(=O)c3ccccc3NCc3ccco3)c2C#N)C1 (stereo not given)	–	16µM
CN1C(=O)C2(c3ccccc31)N(c1cccc(F)c1)C(=O)CS2(=O)=O (stereo not given)	–	–
COc1ccc(N2C(=O)CS(=O)(=O)C23C(=O)N(Cc2cccc(F)c2)c2ccccc23)cc1OC (stereo not given)	–	–
CCc1ccccc1Nc1sc(C(=O)c2cccc(OC)c2)c(N)c1S(=O)(=O)c1ccccc1	–	7.9µM
SMILES	Cruzain Triton	Cruzain inh noDet
Cc1cc(C(=O)Nc2sc3c(c2C#N)CCC(C)C3)cs1 (stereo not given)	–	?
Cc1cc(C(=O)CSc2nnc(-c3ccc(F)cc3)o2)c(C)n1CC1CCCO1 (stereo not given)	–	–
CN(C)c1ccc(-c2nnn(CC(=O)Nc3ccccc3N3CCOCC3)n2)cc1	–	–
Cc1[nH]c2ccccc2c1CCNC(=O)c1ccc2c(c1[N+](=O)[O-])C(=O)c1ccccc1C2=O	–	10µM
N#Cc1c(NC(=S)NC(=O)c2ccccc2)sc2c1CCCC2	–	–
Cc1ccc(/C=C2/CCc3c([nH]c4ccccc34)C2=O)cc1	–	32µM
COc1ccc(-c2csc(N(Cc3ccccc3)C(=O)COc3ccc(Cl)cc3)n2)cc1	–	6.3µM
Cc1onc(-c2ccccc2Cl)c1C(=O)Nc1nc2c(s1)CCCC2	–	25µM
O=C1/C(=C/c2cccs2)SC(=S)N1c1ccccc1	–	?
O=S(=O)(Nc1nc2ccccc2nc1Nc1cccc(S(=O)(=O)N2CCCCC2)c1)c1ccccc1	–	16µM
Nc1nc(N)nc(CC(=O)O)n1	–	–
COc1ccc(C)cc1-n1nnnc1SCC(=O)c1ccc2c(c1)OCCO2	–	25µM
O=C(Nc1ccc(Cl)cc1)C1CCN(S(=O)(=O)c2ccc(Br)s2)CC1	–	–
CSc1ccc(/C=N/NC(=O)COc2ccc(Br)cc2Cl)cc1	–	25µM
COc1cc(/C=N/NC(=S)Nc2cccc(S(=O)(=O)N(C)C)c2)ccc1O	–	–
Nc1nc(=O)c2[nH]cnc2n1O	–	–
COc1ccc(CNC(=O)CSc2nnc(C)c3c(C)n(-c4ccccc4)nc23)c(OC)c1	–	–
COc1cccc(C(=O)N(Cc2sccc2C)C2CCS(=O)(=O)C2)c1 (stereo not given)	–	–
Cc1cccc(C)c1-n1c(C)cc(/C=N/NC(N)=S)c1C	–	?
Cc1cc(C)c(Cn2c3ccccc3c3cnn(CC(=O)NCC(C)c4ccccc4)c(=O)c32)c(C)c1 (stereo not given)	–	–
CC(C)(C)CNCCO	–	–
CN(C)C(=O)n1nnnc1Cc1ccc(-c2ccccc2)cc1	–	–
CCc1ccccc1Nc1nn2c(=O)c3ccc(C(=O)NCc4ccccc4OC)cc3nc2s1	–	13µM
COc1ccc(NC2=C(c3ccc(C(F)(F)F)cc3)C(=O)c3ccccc32)cc1	–	–
O=C(Nc1ccc(N2CCOCC2)cc1)c1cc2ccccc2o1	–	–
SMILES	Cruzain Triton	Cruzain inh noDet
Cc1cc(C(=O)CSc2nnc(-c3ccco3)o2)c(C)n1CC1COc2ccccc2O1 (stereo not given)	–	?
O=C(Nc1ccc(N2CCCC2)cc1)c1cccc(-c2cc3ccccc3oc2=O)c1	–	3.98µM
O=C(Nc1ccccc1)Nc1nnc(/C=C/c2ccccc2Cl)s1	–	25µM
CSc1nn(CC(=O)Nc2cc(C)ccc2C)c(N)c1S(=O)(=O)c1ccccc1	–	–
COc1cc(OC)c(NC(=O)N2CC=C(c3c[nH]c4ccccc34)CC2)cc1Cl	–	20µM
O=C(Cc1ccccc1)Nc1nnc(-c2cccs2)s1	–	25µM
CC(C)c1nccn1Cc1ccc(Cl)cc1Cl	–	–
Cc1ccc(C)c(NC(=O)N2CC=C(c3c[nH]c4ccccc34)CC2)c1	–	–
Cc1ccc2sc(NNC(=O)c3cc(-c4cccs4)nc4ccccc34)nc2c1C	–	10µM
C=Cc1cccc(C)c1	–	–
COc1ccccc1C(=O)NC(=S)NNC(=O)c1sc2ccccc2c1Cl	–	2.5µM
CCOC(=O)c1[nH]c2c(c1Cc1ccccc1)C(=O)CC(c1ccc(Cl)cc1)C2 (stereo not given)	–	?
